Measurements as given in PubChem BioAssay (NCATS).
Inconclusive results are not listed. The source made the active and inactive calls. Calls follow the shape of the dose curve; as a rule, active = well fitted inhibition curve with a large enough effect; inconclusive = small, poorly fitted or top-dose-only effect; inactive = flat fitted curve, though single readings scatter.

What was measured:
Test in all cases: qHTS profiling for inhibitors of Plasmodium falciparum proliferation (AID 504749); also: nearly all actives have a fitted effect of over 60% in size
Conditions in all cases: P. falciparum in erythrocytes, SYBR Green DNA, 72 h; series mostly up to 28.7 µM
CP215 = test system: CP215
Method in brief: (§1)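 Fluorescence of SYBR Green-bound parasite DNA, read at 485/535 nm, served as the growth measure. Infected erythrocytes were cultured with compound 72 h; artemisinin (0.29 uM) and DMSO wells defined the normalization range.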

CP217 = test system: CP217
Method in brief: as §1

CP237 = test system: CP237
Method in brief: as §1

CP238 = test system: CP238
Method in brief: as §1

CP247 = test system: CP247
Method in brief: as §1

CP250 = test system: CP250
Method in brief: as §1

CP252 = test system: CP252
Method in brief: as §1

CP256 = test system: CP256
Method in brief: as §1

CP260 = test system: CP260
Method in brief: as §1

CP262 = test system: CP262
Method in brief: as §1

CP265 = test system: CP265
Method in brief: as §1

CP266 = test system: CP266
Method in brief: as §1

CP269 = test system: CP269
Method in brief: as §1

CP286 = test system: CP286
Method in brief: as §1

CP291 = test system: CP291
Method in brief: as §1

CP297 = test system: CP297
Method in brief: as §1

CP305 = test system: CP305
Method in brief: as §1

CP315 = test system: CP315
Method in brief: as §1

CP325 = test system: CP325
Method in brief: as §1

CP268 = test system: CP268
Method in brief: as §1

Measured: Potency
Potency is read from the fitted curve at half-maximal effect.

Cc1cc(C(C)(C)C)cc(C)c1CC1=NCCN1
active: CP237 3980 nM
not listed: CP268
inactive: all other assays above

Cn1cnc2c1c(=O)[nH]c(=O)n2C
inactive: all assays above

NCCS(=O)(=O)O
not listed: CP291 | CP315
inactive: all other assays above

NC(=O)NO
inactive: all assays above

C[C@](N)(Cc1ccc(O)c(O)c1)C(=O)O
inactive: all assays above

CC(C)(C)C(=O)Oc1ccc(S(=O)(=O)Nc2ccccc2C(=O)NCC(=O)O)cc1
inactive: all assays above

CCOC(=O)C(C)(C)Oc1ccc(Cl)cc1
inactive: all assays above

Cn1c(=O)c2[nH]cnc2n(C)c1=O
inactive: all assays above

CN1CCC(=C2c3ccccc3C=Cc3ccccc32)CC1
not listed: CP269 | CP268
inactive: all other assays above

Cc1cn([C@H]2C=C[C@@H](CO)O2)c(=O)[nH]c1=O
not listed: CP266
inactive: all other assays above

O=c1c(-c2ccc(O)cc2)coc2cc(O)cc(O)c12
inactive: all assays above

CS(=O)(=O)CCNCc1ccc(-c2ccc3ncnc(Nc4ccc(OCc5cccc(F)c5)c(Cl)c4)c3c2)o1
not listed: CP297 | CP268
inactive: all other assays above

NCCCCCC(=O)O
inactive: all assays above

CS(=O)(=O)Nc1ccc([N+](=O)[O-])cc1Oc1ccccc1
inactive: all assays above

COc1nc(C)nc(Cl)c1NC1=NCCN1
not listed: CP266 | CP297
inactive: all other assays above

CN1CCN2c3ccccc3Cc3ccccc3C2C1 (stereo not given)
inactive: all assays above

Cc1ccc(C(=O)Nc2ccc(S(=O)(=O)O)c3cc(S(=O)(=O)O)cc(S(=O)(=O)O)c23)cc1NC(=O)c1cccc(NC(=O)Nc2cccc(C(=O)Nc3cc(C(=O)Nc4ccc(S(=O)(=O)O)c5cc(S(=O)(=O)O)cc(S(=O)(=O)O)c45)ccc3C)c2)c1
inactive: all assays above

CC(CCc1ccc(O)cc1)NCCc1ccc(O)c(O)c1 (stereo not given)
inactive: all assays above

COc1ccccc1N1CCN(CC(O)COc2cccc3ccccc23)CC1 (stereo not given)
inactive: all assays above

NC(=O)OCC(COC(N)=O)c1ccccc1
inactive: all assays above

NCCc1cnc[nH]1
inactive: all assays above

CCCNCC(O)COc1ccccc1C(=O)CCc1ccccc1 (stereo not given)
active: CP215 1510 nM | CP217 891 nM | CP237 447 nM | CP238 1000 nM | CP247 1000 nM | CP250 1000 nM | CP252 631 nM | CP256 1000 nM | CP260 891 nM | CP262 4780 nM | CP265 355 nM | CP266 10700 nM | CP268 4260 nM | CP269 3790 nM | CP286 1580 nM | CP291 4260 nM | CP297 3790 nM | CP305 4260 nM | CP315 4780 nM | CP325 4260 nM

Clc1ccc2nsnc2c1NC1=NCCN1
inactive: all assays above

Nc1nnc(-c2cccc(Cl)c2Cl)c(N)n1
inactive: all assays above

NS(=O)(=O)c1cc2c(cc1Cl)NCNS2(=O)=O
inactive: all assays above

CC(C)Cc1ccc(C(C)C(=O)O)cc1 (stereo not given)
inactive: all assays above
